Measurements published in PubChem BioAssay (EPA / NIEHS).
Some compounds were tested as several samples or in several runs, with calls that do not always agree. Activity calls are given as the source filed them. How the source made its calls: active means hit-call score of the fitted dose curve at least 0.9, where 1 is the maximum; inactive means score below 0.9.

How the values were obtained:
[1] = ATG_CRE_CIS: Attagene CIS-FACTORIAL HepG2 Assay for human cAMP Responsive Element (CRE) binding protein 3 (AID 2282926); conditions: HepG2 CRE cis-reporter, Attagene multiplexed mRNA; actives raise or lower the signal
How it was run: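 Endogenous CRE-binding activity in HepG2 is reported through a cis-regulated transfected reporter. Following a day of exposure, mRNA levels are determined by reverse transcription PCR and fluorescent fragment analysis; fits run in both directions versus DMSO.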

[2] = ATG_CMV_CIS: Attagene CIS-FACTORIAL HepG2 Assay for human CMV (Internal Marker) (AID 2282928); conditions: HepG2 CMV promoter reporter, transcription factor profiling; actives raise or lower the signal;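 further: endpoint acts as a background internal control marker rather than a target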
How it was run: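 CMV internal-marker background readout in transiently transfected HepG2 cells bearing cis-regulated reporter units. Reporter mRNA is measured 24 h after dosing by RT-PCR and capillary electrophoresis, with bidirectional fitting against DMSO.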

[3] = ATG_DR4_LXR_CIS: Attagene CIS-FACTORIAL HepG2 Assay for human Liver X Receptor (LXR), DR4 submotif (AID 2282929); conditions: HepG2 Attagene DR4 cis-reporter, mRNA transcription; actives raise or lower the signal
How it was run: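 After transient transfection with multiplexed cis-promoter reporter units, HepG2 cells received test chemicals for 24 h. Reporter mRNA induction, detected by fluorescence after RT-PCR and capillary electrophoresis, was scored relative to DMSO.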

[4] = biological target: Aryl hydrocarbon receptor (Homo sapiens) (UniProt P35869); test: ATG_Ahr_CIS: Attagene CIS-FACTORIAL HepG2 Assay for human Aryl Hydrocarbon Receptor (Ahr) (AID 2282930); conditions: HepG2 AhR cis-factorial reporter transcription; actives raise or lower the signal
Aryl hydrocarbon receptor (Homo sapiens), sequence (P35869 whole entry, looked up): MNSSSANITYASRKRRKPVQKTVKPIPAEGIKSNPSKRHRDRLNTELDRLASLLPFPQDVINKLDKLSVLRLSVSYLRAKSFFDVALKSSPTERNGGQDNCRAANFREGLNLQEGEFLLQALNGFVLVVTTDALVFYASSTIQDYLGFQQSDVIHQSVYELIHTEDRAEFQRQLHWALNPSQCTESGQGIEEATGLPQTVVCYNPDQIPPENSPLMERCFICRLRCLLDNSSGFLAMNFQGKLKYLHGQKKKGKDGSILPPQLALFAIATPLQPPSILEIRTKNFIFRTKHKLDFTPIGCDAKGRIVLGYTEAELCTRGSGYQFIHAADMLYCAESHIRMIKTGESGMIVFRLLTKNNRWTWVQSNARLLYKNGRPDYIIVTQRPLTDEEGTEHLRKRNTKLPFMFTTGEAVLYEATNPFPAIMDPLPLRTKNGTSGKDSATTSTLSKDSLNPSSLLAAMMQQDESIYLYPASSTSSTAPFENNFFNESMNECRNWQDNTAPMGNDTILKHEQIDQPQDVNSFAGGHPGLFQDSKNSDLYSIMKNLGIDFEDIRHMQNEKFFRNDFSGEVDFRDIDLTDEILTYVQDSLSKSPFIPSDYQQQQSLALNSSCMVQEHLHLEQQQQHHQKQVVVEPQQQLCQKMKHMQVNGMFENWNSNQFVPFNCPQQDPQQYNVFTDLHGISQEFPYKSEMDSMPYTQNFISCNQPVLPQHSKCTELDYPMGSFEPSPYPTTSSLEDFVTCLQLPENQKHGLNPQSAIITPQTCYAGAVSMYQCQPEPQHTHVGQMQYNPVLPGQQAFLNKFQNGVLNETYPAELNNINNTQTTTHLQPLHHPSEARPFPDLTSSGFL
How it was run: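 Endogenous factor activity is tracked through cis-promoter reporter units transfected into HepG2 cells. Transcript levels at 24 h are read by fluorescent RT-PCR and capillary electrophoresis, with activity in either direction scored relative to DMSO.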

[5] = ATG_AP_1_CIS: Attagene CIS-FACTORIAL HepG2 Assay for human Activator Protein 1 (AP-1) (AID 2282931); conditions: HepG2 Attagene cis-factorial AP-1 reporter mRNA; actives raise or lower the signal
How it was run: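 After 24 h incubation with test chemical, RNA from transfected HepG2 cells was reverse-transcribed, amplified, fluorescently labelled and digested before capillary electrophoresis. Reporters were driven by cis-regulatory promoters; activity fitted bidirectionally versus DMSO.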

[6] = ATG_AP_2_CIS: Attagene CIS-FACTORIAL HepG2 Assay for human Activator Protein 2 (AP-2) (AID 2282932); conditions: HepG2 AP-2 cis-reporter, Attagene transcription factor profiling; actives raise or lower the signal
How it was run: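 HepG2 cells transiently transfected with cis-element reporter units and exposed for 24 h. Reporter mRNA measured by RT-PCR, FAM labelling, HpaI digestion and capillary electrophoresis. Changes in either direction fitted relative to DMSO.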

[7] = ATG_BRE_CIS: Attagene CIS-FACTORIAL HepG2 Assay for human Bone Morphogenetic Protein (BMP) Response Element (BRE) (AID 2282933); conditions: HepG2 BMP response element reporter, Attagene transcription factor profiling; actives raise or lower the signal
How it was run: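 Endogenous transcription factor activity at a BMP response element was monitored in transfected HepG2 cells 24 h after dosing. Fluorescent RT-PCR products were resolved by capillary electrophoresis, and activity was fitted in both directions versus DMSO.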

[8] = biological target: Retinoic acid receptor alpha (Homo sapiens) (UniProt P10276); test: ATG_DR5_RAR_CIS: Attagene CIS-FACTORIAL HepG2 Assay for human Retinoic Acid Receptor Alpha (RARE), DR5 submotif (AID 2282934); conditions: HepG2 Attagene cis-factorial RARE DR5 reporter, mRNA; actives raise or lower the signal;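 on AC50: reporter responds to endogenous RAR alpha beta and gamma in HepG2 not RARA alone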
Retinoic acid receptor alpha (Homo sapiens), sequence (P10276 whole entry, looked up): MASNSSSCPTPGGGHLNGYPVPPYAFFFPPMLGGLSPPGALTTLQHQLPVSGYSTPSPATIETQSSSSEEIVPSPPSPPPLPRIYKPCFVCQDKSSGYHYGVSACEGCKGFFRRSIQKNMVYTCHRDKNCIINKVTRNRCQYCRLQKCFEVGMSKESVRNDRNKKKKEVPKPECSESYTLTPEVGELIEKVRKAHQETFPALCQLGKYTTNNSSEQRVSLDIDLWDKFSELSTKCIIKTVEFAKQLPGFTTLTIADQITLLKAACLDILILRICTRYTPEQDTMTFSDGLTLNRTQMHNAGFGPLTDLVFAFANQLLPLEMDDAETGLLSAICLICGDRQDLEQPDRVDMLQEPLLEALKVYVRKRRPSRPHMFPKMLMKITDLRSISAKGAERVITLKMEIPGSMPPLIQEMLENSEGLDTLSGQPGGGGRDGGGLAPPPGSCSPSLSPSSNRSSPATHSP
How it was run: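 After 24 h of chemical exposure, transiently transfected HepG2 cells were lysed for total RNA; the DR5-regulated reporter transcript was quantified via RT-PCR and capillary electrophoresis, with activity fitted bidirectionally against DMSO.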

[9] = biological target: Transcription factor E2F1 (Homo sapiens) (UniProt Q01094); test: ATG_E2F_CIS: Attagene CIS-FACTORIAL HepG2 Assay for human E2F Transcription Factor 1 (AID 2282935); conditions: HepG2 Attagene cis-reporter, E2F reporter RNA transcripts; actives raise or lower the signal
Transcription factor E2F1 (Homo sapiens), sequence (Q01094 whole entry, looked up): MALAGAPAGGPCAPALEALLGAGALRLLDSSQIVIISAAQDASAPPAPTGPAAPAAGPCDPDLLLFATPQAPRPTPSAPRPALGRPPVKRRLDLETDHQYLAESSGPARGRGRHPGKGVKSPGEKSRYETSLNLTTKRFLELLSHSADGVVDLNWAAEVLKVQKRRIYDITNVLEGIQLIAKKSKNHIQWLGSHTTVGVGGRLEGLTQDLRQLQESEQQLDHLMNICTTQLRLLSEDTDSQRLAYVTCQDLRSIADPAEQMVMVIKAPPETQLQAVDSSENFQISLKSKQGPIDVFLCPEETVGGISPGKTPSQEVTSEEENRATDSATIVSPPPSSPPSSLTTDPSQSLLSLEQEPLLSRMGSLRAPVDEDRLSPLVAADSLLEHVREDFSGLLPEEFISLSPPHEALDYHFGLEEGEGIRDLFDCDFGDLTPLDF
How it was run: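 Endogenous E2F1 activity read through cis-promoter reporter units transfected into HepG2. After 24 h compound treatment, reporter mRNA measured by RT-PCR, HpaI digestion and capillary electrophoresis. Bidirectional fit versus DMSO.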

[10] = ATG_E_Box_CIS: Attagene CIS-FACTORIAL HepG2 Assay for human Enhancer Box (E-box) (AID 2282936); conditions: HepG2 E-box cis-reporter transcription, actives raise or lower the signal
How it was run: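 HepG2 cells transiently transfected with multiplexed cis-element reporter units, dosed 24 h; reporter mRNA quantified by RT-PCR, 6-FAM labelling, HpaI digestion and capillary electrophoresis. E-box (USF1) signal fitted bidirectionally vs DMSO.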

[11] = ATG_M_61_CIS: Attagene CIS-FACTORIAL HepG2 Assay for M61 Transcription Factor (Internal Marker) (AID 2282937); conditions: HepG2 Attagene CIS-FACTORIAL M61 internal marker reporter; actives raise or lower the signal
How it was run: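 Using transiently transfected HepG2 liver cells, reporter transcript levels were assessed 24 h post-dosing by RT-PCR and capillary electrophoresis. Changes in either direction were fitted relative to DMSO controls.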

[12] = ATG_EGR_CIS: Attagene CIS-FACTORIAL HepG2 Assay for human Early Growth Response 1 (EGR1) (AID 2282938); conditions: HepG2 Attagene CIS-FACTORIAL EGR reporter mRNA; actives raise or lower the signal
How it was run: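 Fluorescent capillary-electrophoresis signal of reporter cDNA fragments serves as read-out. HepG2 cells bear transiently transfected cis-promoter reporter units and are exposed 24 h; gain- or loss-of-signal is fitted against DMSO.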

[13] = ATG_M_19_CIS: Attagene CIS-FACTORIAL HepG2 Assay for M19 Transcription Factor (Internal Marker) (AID 2282939); conditions: HepG2 Attagene CIS-FACTORIAL M19 internal marker reporter; actives raise or lower the signal
How it was run: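 Background-control endpoint from a multiplexed HepG2 reporter panel. Cells carrying cis-regulated reporter constructs are treated 24 h, then reporter transcripts are amplified, fluorescently labelled and sized by capillary electrophoresis. DMSO defines baseline.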

[14] = ATG_ERE_CIS: Attagene CIS-FACTORIAL HepG2 Assay for Estrogen Response Element (ERE) (AID 2282940); conditions: HepG2 ERE cis-reporter, Attagene RNA transcript; actives raise or lower the signal
How it was run: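 Cells used were human hepatoma HepG2, transfected with multiple reporter transcription units under cis-regulatory promoters. Reporter mRNA, read 24 h post-dosing via fluorescent RT-PCR products on capillary electrophoresis, was fitted bidirectionally relative to DMSO.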

[15] = ATG_Ets_CIS: Attagene CIS-FACTORIAL HepG2 Assay for human Erythroblast Transformation Specific (ETS) (AID 2282941); conditions: HepG2 ETS cis-reporter transcription, actives raise or lower the signal
How it was run: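 HepG2 cells transfected with multiple cis-regulated reporter units measuring endogenous ETS-driven transcription, 24 h after dosing. Reporter mRNA quantified by RT-PCR with capillary electrophoresis; bidirectional fit relative to DMSO.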

[16] = biological target: Hepatocyte nuclear factor 3-beta (Homo sapiens) (UniProt Q9Y261); test: ATG_FoxA2_CIS: Attagene CIS-FACTORIAL HepG2 Assay for human Forkhead box A2 (FOXA2) (AID 2282942); conditions: HepG2 cis-reporter transcription factor activity, 24 h; actives raise or lower the signal
Hepatocyte nuclear factor 3-beta (Homo sapiens), sequence (Q9Y261 whole entry, looked up, the tested form may be a part): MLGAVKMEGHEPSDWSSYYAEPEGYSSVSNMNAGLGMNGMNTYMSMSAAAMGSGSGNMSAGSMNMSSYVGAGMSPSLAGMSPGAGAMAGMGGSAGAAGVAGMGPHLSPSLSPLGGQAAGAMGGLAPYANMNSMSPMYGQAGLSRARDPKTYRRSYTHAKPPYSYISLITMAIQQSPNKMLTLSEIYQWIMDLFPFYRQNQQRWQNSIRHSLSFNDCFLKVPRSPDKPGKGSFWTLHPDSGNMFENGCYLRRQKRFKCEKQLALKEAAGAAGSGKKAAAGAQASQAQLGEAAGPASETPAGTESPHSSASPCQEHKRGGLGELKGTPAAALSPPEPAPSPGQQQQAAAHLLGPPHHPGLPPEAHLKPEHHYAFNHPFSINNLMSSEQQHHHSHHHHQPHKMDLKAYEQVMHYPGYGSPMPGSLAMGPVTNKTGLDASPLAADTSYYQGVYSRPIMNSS
How it was run: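 Fluorescence signal of reporter cDNA fragments, separated by capillary electrophoresis, reflects endogenous transcription factor activity in transfected HepG2 after 24 h. Both increases and decreases fitted against DMSO.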

[17] = ATG_FoxO_CIS: Attagene CIS-FACTORIAL HepG2 Assay for human Forkhead box O (FoxO) (AID 2282943); conditions: HepG2 Attagene cis-reporter, FoxO element, mRNA; actives raise or lower the signal
How it was run: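 Transfected HepG2 reporter cells exposed to test chemical for 24 h; reporter RNA measured by reverse transcription, PCR and fluorescent capillary electrophoresis; curves fitted for increases and decreases against DMSO.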

[18] = ATG_GATA_CIS: Attagene CIS-FACTORIAL HepG2 Assay for human GATA Binding Protein (AID 2282944); conditions: HepG2 GATA cis-element reporter, Attagene multiplex mRNA; actives raise or lower the signal
How it was run: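 Endogenous transcription factor activity was captured through cis-promoter-driven reporters in transfected HepG2 cells. After 24 h exposure, reporter transcripts were quantified by RT-PCR with fluorescent capillary electrophoresis, and responses fitted both directions against DMSO.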

[19] = biological target: CCAAT/enhancer-binding protein beta (Homo sapiens) (UniProt P17676); test: ATG_C_EBP_CIS: Attagene CIS-FACTORIAL HepG2 Assay for human CCAAT/Enhancer Binding Protein (C/EBP) beta (AID 2282927); conditions: HepG2 Attagene cis-factorial transcription factor reporter; actives raise or lower the signal
CCAAT/enhancer-binding protein beta (Homo sapiens), sequence (P17676 whole entry, looked up): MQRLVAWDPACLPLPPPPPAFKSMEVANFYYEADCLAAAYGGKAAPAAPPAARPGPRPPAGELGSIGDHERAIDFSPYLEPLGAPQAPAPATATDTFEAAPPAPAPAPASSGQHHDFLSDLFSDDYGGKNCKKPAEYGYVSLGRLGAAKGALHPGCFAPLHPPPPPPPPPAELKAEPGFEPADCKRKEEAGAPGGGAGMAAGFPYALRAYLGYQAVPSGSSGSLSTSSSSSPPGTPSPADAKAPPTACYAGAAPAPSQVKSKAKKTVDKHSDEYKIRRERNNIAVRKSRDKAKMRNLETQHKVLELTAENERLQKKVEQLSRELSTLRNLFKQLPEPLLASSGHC
How it was run: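 HepG2, transient MRTU transfection, 24 h treatment. RT-PCR plus CE fluorescence; DMSO negative control, bidirectional fit.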

Measured: AC50

CC(C)(C)c1ccc(CSc2cnn(C(C)(C)C)c(=O)c2Cl)cc1
active: [1] 0.188 µM | [3] 50 µM | [5] 0.0997 µM | [7] 0.103 µM | [8] 0.583 µM | [12] 0.128 µM | [14] 5.23 µM
not listed: [19]
inactive: all other assays above

COC(=O)C=C(C)OP(=O)(OC)OC
not listed: [19]
inactive: all other assays above

OC(c1ccc(Cl)cc1)(c1cncnc1)c1ccccc1Cl (stereo not drawn)
inactive: [1] | [2] | [3] | [4] | [5] | [6] | [7] | [8] | [9] | [10] | [11] | [12] | [13] | [14] | [15] | [16] | [17] | [18]
active: [2] 2.95 µM | [3] 13.1 µM | [5] 13.3 µM | [7] 19.8 µM | [8] 13.1 µM | [10] 2.6 µM | [14] 3.79 µM | [18] 12.9 µM

CON(C)C(=O)Nc1ccc(Cl)c(Cl)c1
inactive: [1] | [2] | [3] | [5] | [6] | [7] | [8] | [9] | [10] | [11] | [12] | [13] | [14] | [15] | [16] | [17] | [18]
active: [2] 55.6 µM | [4] 27.4 µM [middle of 4 runs]

CCOc1cc(Oc2ccc(C(F)(F)F)cc2Cl)ccc1[N+](=O)[O-]
active: [2] 13.6 µM | [3] 33.1 µM | [5] 22 µM | [7] 16.6 µM | [14] 13.1 µM
not listed: [19]
inactive: all other assays above

Fc1ccc(Oc2ccnc3cc(Cl)cc(Cl)c23)cc1
active: [2] 6.43 µM | [3] 2.72 µM | [8] 2.77 µM | [10] 5.95 µM
inactive: all other assays above
